The campaign covered roughly 10,000 compounds. About 320 (3.2%) were called active. This excerpt belongs to a sample that is enriched for actives. Unmarked numbers belong to inactive results. Rule as the data show it: active = CPE inhibition mostly above about 9.1% (no sharp cut-off); inactive = mostly below about 7.2%.
assay: Dengue virus cytopathic effect inhibitors, cell-based, CPE readout, HTS (AID 540333); conditions: Dengue virus CPE inhibition in host cells, at 20 µM; active compounds read high

Row | Structure (SMILES) | CPE inhibition
1 | Cc1ccc(CSc2ccc(-c3ccc4c(c3)OCO4)nn2)cc1 | inactive
2 | CCOC(=O)C(=NC1CCCCC1)NNc1cccc(C(F)(F)F)c1 | 5.4%
3 | S=C(Nc1ccccc1Cl)N1CCN(Cc2ccccc2)CC1 | 0.465%
4 | COc1cc(/C=C/C(=O)Nc2nnc(CC(C)C)s2)cc(OC)c1OC | 1.95%
5 | CCOC(=O)N1CCN(C(=O)COc2cccc3c2CCN(Cc2ccc(F)cc2)C3=O)CC1 | 0.16%
6 | O=C1N(c2ccccc2)C(c2ccc(Cl)cc2)N2CCCN12 (stereo not given) | 0.355%
7 | COC(=O)Nc1nnc(/C=C/c2ccc(OC)cc2)s1 | 6.99%
8 | COc1cc(C2Nc3ccccc3C(=O)N2c2ccccc2)c(Br)cc1OCC(=O)O (stereo not given) | inactive
9 | CC(C)CC(=O)NC1(C(F)(F)F)C(=O)N(CC(C)C)C2=C1C(=O)CC(C)(C)C2 (stereo not given) | inactive
10 | CC12CCC(C/C1=N\N=C1\NC(=O)/C(=C\c3ccc(Cl)cc3)S1)C2(C)C (stereo not given) | 12.2% (active)
11 | Cc1cc(OCCOCCN(C)C)ccc1Cl | 0.765%
12 | O=C(Nc1cccc(C(F)(F)F)c1)C(Sc1ncnc2ccccc12)c1ccccc1 (stereo not given) | 2.71%
13 | Cc1ccc(C)c(NC(=O)CSc2nnc(-c3n[nH]c4ccccc34)o2)c1 | 0.235%
14 | CC(NC(=O)/C(C#N)=C/c1cn(-c2ccccc2)nc1-c1ccc(F)cc1)c1ccccc1 (stereo not given) | 8.04% (active)
15 | O=C(Nc1nc2ccccc2s1)c1cc(-c2ccco2)nc2ccccc12 | 5.33%
16 | CC(=O)Nc1ccc(OCC(O)CN2CCCCC2C)cc1 (stereo not given) | 0.255%
17 | Cc1cc2cc(CN(Cc3cccs3)C(=S)NCC3CCCO3)c(=O)[nH]c2cc1C (stereo not given) | 18.4% (active)
18 | CCOC(=O)c1ccc(-n2c(C)ccc2C)cc1 | 0.33%
19 | Cc1ccc([N+](=O)[O-])cc1S(=O)(=O)NCCc1c(C)[nH]c2c(C)cccc12 | 0.035%
20 | COC(=O)c1sccc1N/N=C/c1cccc(OC)c1O | 2.21%
21 | Cc1ccc(S(=O)(=O)Nc2ccc(-c3nnc(SCc4ccccc4Cl)o3)cc2)cc1 | 17.2% (active)
22 | O=C(NC(=S)NC1CCCC1)c1ccccc1Br | 0.11%
23 | COc1cc(NC(=O)COC(=O)/C=C/c2ccccc2Cl)cc(OC)c1 | 22.1% (active)
24 | Cc1ccc(C)c(NC(=S)N(C)CCc2ccccn2)c1 | inactive
25 | O=C(Nc1cccc(-c2cn3ccccc3n2)c1)c1cccs1 | 0.18%
